Measurements taken from article PMC5700166.
Where a chain is given by its changes, count along the chain named.

How the values were obtained:
Assay in all cases: protein-binding microarray (PBM); PBM: ~300 nM protein, 6 mM HEPES pH 7.8, 80 mM KCl, 0.5 mM EDTA, 0.5 mM EGTA, 6% glycerol, 35 ng/ul poly-dIdC, 1% milk, 1 h, room temperature; Ap Aiptasia and Nv Nematostella (sea anemones) / Co Capsaspora / Aq Amphimedon (sponge) / Dm Drosophila / Hu human; RHD is the Rel homology domain; high values mean tight binding
Conditions in all cases: dsDNA, one strand shown
GST-Ap-NF-kB RHD = target: T1, GST-Ap-NF-kB RHD (Exaiptasia pallida (Aiptasia), UniProt A0A913YAJ5 2-422)
T1 sequence: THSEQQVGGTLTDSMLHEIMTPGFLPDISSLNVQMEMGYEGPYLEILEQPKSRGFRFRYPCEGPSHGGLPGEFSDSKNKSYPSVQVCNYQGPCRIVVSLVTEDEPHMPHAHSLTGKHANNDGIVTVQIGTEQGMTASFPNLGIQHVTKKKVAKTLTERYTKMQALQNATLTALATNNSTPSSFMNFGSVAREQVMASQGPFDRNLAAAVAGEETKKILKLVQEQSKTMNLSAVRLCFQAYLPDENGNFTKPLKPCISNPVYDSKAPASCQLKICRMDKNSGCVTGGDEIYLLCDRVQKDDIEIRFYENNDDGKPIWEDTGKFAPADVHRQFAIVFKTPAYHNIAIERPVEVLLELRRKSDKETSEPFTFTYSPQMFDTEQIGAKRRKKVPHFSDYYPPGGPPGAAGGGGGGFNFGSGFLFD

[1] = target: T2, GST-Nv-NF-kB (Cys allele) (Nematostella vectensis, UniProt E5G601 2-411)
T2 sequence: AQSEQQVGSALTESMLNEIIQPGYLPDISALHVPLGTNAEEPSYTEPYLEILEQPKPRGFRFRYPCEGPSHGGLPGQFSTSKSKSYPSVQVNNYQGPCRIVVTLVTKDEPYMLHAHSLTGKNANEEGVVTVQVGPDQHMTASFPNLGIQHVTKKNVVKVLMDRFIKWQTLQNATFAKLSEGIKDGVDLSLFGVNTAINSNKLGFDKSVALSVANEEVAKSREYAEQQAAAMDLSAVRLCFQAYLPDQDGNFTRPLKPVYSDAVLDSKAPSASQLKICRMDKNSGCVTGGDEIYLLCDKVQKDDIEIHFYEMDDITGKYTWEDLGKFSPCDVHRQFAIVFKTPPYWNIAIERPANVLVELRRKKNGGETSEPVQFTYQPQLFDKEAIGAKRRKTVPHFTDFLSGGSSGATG

[2] = target: T3, GST-Nv-NF-kB (Ser allele) (Nematostella vectensis, UniProt A7UNT2 2-411)
T3 sequence: T2 sequence with Q21R, C66S, S207N, E215Q, V217A, E225K, A268E, D399E

GST-Co-NF-kB = target: T4, GST-Co-NF-kB (Capsaspora owczarzaki, UniProt F1ARL5 200-546)
T4 sequence: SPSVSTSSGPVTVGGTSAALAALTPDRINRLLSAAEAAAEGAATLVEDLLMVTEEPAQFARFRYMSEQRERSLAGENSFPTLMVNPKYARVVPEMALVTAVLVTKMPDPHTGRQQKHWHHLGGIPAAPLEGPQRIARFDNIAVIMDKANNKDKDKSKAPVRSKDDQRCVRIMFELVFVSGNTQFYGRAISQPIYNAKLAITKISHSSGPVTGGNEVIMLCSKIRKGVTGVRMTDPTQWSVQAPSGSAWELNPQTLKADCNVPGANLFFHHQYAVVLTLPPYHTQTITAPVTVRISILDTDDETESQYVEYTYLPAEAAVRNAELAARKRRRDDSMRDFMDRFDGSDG

GST-Dm-Relish = target: T5, GST-Dm-Relish (Drosophila melanogaster, UniProt Q94527 99-473)
T5 sequence: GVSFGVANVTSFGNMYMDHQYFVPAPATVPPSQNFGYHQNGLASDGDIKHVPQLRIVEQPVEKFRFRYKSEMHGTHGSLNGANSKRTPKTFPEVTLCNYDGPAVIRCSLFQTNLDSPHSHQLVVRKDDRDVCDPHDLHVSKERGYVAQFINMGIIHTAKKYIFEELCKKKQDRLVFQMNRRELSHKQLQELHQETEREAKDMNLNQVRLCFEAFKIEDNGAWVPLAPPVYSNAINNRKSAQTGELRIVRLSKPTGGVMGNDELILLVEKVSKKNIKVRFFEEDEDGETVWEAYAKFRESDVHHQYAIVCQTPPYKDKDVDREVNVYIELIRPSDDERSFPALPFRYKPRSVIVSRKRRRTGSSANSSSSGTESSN

GST-Aq-NF-kB = target: T6, GST-Aq-NF-kB (Amphimedon queenslandica, UniProt A9Y5G7 2-389)
T6 sequence: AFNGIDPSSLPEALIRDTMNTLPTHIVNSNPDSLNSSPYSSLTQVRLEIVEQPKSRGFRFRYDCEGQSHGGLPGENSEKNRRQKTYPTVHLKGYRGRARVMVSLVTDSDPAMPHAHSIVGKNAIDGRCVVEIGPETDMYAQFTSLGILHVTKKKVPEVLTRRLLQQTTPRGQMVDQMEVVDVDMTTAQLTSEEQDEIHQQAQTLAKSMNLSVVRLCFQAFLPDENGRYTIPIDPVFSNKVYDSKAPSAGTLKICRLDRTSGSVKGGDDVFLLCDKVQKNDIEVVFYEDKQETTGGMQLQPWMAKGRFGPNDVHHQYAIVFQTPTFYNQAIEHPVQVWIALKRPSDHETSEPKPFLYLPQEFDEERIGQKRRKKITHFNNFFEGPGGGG

| Sequence | binding signal (GST-Ap-NF-kB RHD) | binding signal [1] | binding signal [2] | binding signal (GST-Co-NF-kB) | binding signal (GST-Dm-Relish) | binding signal (GST-Aq-NF-kB) |
| --- | --- | --- | --- | --- | --- | --- |
| CCGATTAACATCAGGGAAACTACTGATGTTAATCGGGTCTTGATTCGCTTGACGCTGCTG | 3.54 z-score | 4.2 z-score | 4.47 z-score | 3.89 z-score | 5.85 z-score | 5.64 z-score |
| CCGATTAACATCAAATCCCCCCTTGATGTTAATCGGGTCTTGATTCGCTTGACGCTGCTG | 8.14 z-score | 6.82 z-score | 7.98 z-score | 6.62 z-score | 7.95 z-score | 6.8 z-score |
| CCGATTAACATCAAATTTTTCCCTGATGTTAATCGGGTCTTGATTCGCTTGACGCTGCTG | 3.81 z-score | 6.06 z-score | 8.21 z-score | 6.81 z-score | 2.35 z-score | 4.92 z-score |
| CCGATTAACATCAGGGGGGGGCATGATGTTAATCGGGTCTTGATTCGCTTGACGCTGCTG | 4.94 z-score | 4.84 z-score | 4.15 z-score | 4.65 z-score | 3.78 z-score | 3.82 z-score |
| CCGATTAACATCAGATTATCCCCTGATGTTAATCGGGTCTTGATTCGCTTGACGCTGCTG | 5.35 z-score | 6.05 z-score | 6.87 z-score | 5.37 z-score | 2.63 z-score | 4.98 z-score |
| CCGATTAACATCACAATTTTCCCTGATGTTAATCGGGTCTTGATTCGCTTGACGCTGCTG | 4.54 z-score | 6.45 z-score | 7.95 z-score | 5.61 z-score | 2.17 z-score | 5.58 z-score |
| CCGATTAACATCAGGGGAACTAATGATGTTAATCGGGTCTTGATTCGCTTGACGCTGCTG | 4.99 z-score | 5.41 z-score | 6.66 z-score | 6.12 z-score | 4.37 z-score | 4.07 z-score |
| CCGATTAACATCACAGATTTCCCTGATGTTAATCGGGTCTTGATTCGCTTGACGCTGCTG | 3.88 z-score | 5.4 z-score | 7.17 z-score | 4.93 z-score | 2.66 z-score | 4.24 z-score |
| CCGATTAACATCACCTATTCCCCTGATGTTAATCGGGTCTTGATTCGCTTGACGCTGCTG | 5.73 z-score | 5.93 z-score | 7.28 z-score | 5.72 z-score | 2.23 z-score | 4.27 z-score |
| CCGATTAACATCAGCCCCCCCCCTGATGTTAATCGGGTCTTGATTCGCTTGACGCTGCTG | 4.45 z-score | 5.13 z-score | 3.95 z-score | 5.44 z-score | 4.51 z-score | 5.11 z-score |
| CCGATTAACATCAGGGAGACCCCTGATGTTAATCGGGTCTTGATTCGCTTGACGCTGCTG | 6.28 z-score | 3.82 z-score | 1.04 z-score | 2.28 z-score | 6.09 z-score | 6.87 z-score |
| CCGATTAACATCAGGGGAAAGCATGATGTTAATCGGGTCTTGATTCGCTTGACGCTGCTG | 5.49 z-score | 6.83 z-score | 8.3 z-score | 6.79 z-score | 2.4 z-score | 4.54 z-score |
| CCGATTAACATCAGGCGTTTCCCTGATGTTAATCGGGTCTTGATTCGCTTGACGCTGCTG | 2.18 z-score | 3.27 z-score | 2.59 z-score | 1.83 z-score | 1.54 z-score | 4.39 z-score |
| CCGATTAACATCAGGGAAAAACCTGATGTTAATCGGGTCTTGATTCGCTTGACGCTGCTG | 5.74 z-score | 7.26 z-score | 7.89 z-score | 3.82 z-score | 8.13 z-score | 9.06 z-score |
| CCGATTAACATCAGTATTCCCCATGATGTTAATCGGGTCTTGATTCGCTTGACGCTGCTG | 6.37 z-score | 7.73 z-score | 6.79 z-score | 7.15 z-score | 4.54 z-score | 5.32 z-score |
| CCGATTAACATCAAGGGGGGGCATGATGTTAATCGGGTCTTGATTCGCTTGACGCTGCTG | 4.34 z-score | 4.38 z-score | 2.83 z-score | 4.6 z-score | 3.45 z-score | 4.09 z-score |
| CCGATTAACATCAAACTTTTCCCTGATGTTAATCGGGTCTTGATTCGCTTGACGCTGCTG | 3.37 z-score | 5.66 z-score | 6.83 z-score | 4.78 z-score | 1.45 z-score | 4.63 z-score |
| CCGATTAACATCAGGGGAACCTATGATGTTAATCGGGTCTTGATTCGCTTGACGCTGCTG | 6.11 z-score | 6.27 z-score | 7.41 z-score | 5.66 z-score | 4.09 z-score | 4.46 z-score |
| CCGATTAACATCAGGGAAAATCATGATGTTAATCGGGTCTTGATTCGCTTGACGCTGCTG | 3.91 z-score | 5.72 z-score | 7.02 z-score | 4.62 z-score | 1.46 z-score | 5.1 z-score |
| CCGATTAACATCACACCCCCCCGTGATGTTAATCGGGTCTTGATTCGCTTGACGCTGCTG | 4.06 z-score | 3.09 z-score | 3.09 z-score | 4.58 z-score | 4.46 z-score | 3.38 z-score |
| CCGATTAACATCAAAGATTTCCCTGATGTTAATCGGGTCTTGATTCGCTTGACGCTGCTG | 4.23 z-score | 6.33 z-score | 7.19 z-score | 4.84 z-score | 2.9 z-score | 5.13 z-score |
| CCGATTAACATCAAATAATTCCCTGATGTTAATCGGGTCTTGATTCGCTTGACGCTGCTG | 4.23 z-score | 7.21 z-score | 7.13 z-score | 5.48 z-score | 4.85 z-score | 6.69 z-score |
